Measured values as given in PubChem BioAssay.
Inconclusive results are not listed. The source made the active and inactive calls.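 The calls were made as follows, unless noted: active = compound raises insulin release from rat beta cells at 5 mM glucose, no numeric limit stated; inactive = the rest.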

Key:
[1] = stimulators of insulin release from INS-1E, primary screen, cell-based, 5 mM glucose, NPC library (AID 1117329); conditions: rat INS-1E insulin secretion, at 10 µM, stronger effect = higher value
[2] = growth inhibition of GSK3B-pretreated HCT116 cells – cell-based, CellTiter-Glo, 0.2 to 20 µM (AID 1117336;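 active = compounds lowering colon cancer cell viability after pretreatment blocking the GSK3B kinase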); conditions: HCT116 viability after GSK3B inhibitor, at 20 µM, stronger effect = higher value
[3] = inhibition of endothelial tube formation, primary screen, imaging, VEGF stimulated, CD31 staining, tube area, NPC library (AID 1117340;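 active = compound that reduces growth-factor-driven endothelial tube area in a mixed cell culture, no cutoff stated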); conditions: VEGF-stimulated ADSC/ECFC co-culture, at 10 µM, stronger effect = higher value
[4] = glucagon-like peptide 1 release enhancers, primary assay, NCI-H716 cell line, NPC library (AID 1117341;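 active = compound raises GLP1 secretion from the human gut endocrine cells, with no numeric limit stated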); conditions: NCI-H716 cells, at 10 µM, stronger effect = higher value
[5] = HCT116 colon cancer cell growth inhibition, primary screen, CellTiter-Glo luminescence, NPC library (AID 1117342;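 active = compounds that lower survival of HCT116 colon cancer cells in the luminescence readout, no numeric limit stated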); conditions: at 20 µM (top of the series)
[6] = CellTiter-Glo luminescent readout of SW480 viability loss, NPC library primary (AID 1117343;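 active = compounds that lower viability of the colon cancer cells in the luminescence readout, with no numeric limit stated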); conditions: CellTiter-Glo luminescence; at 20 µM (top of the series)
[7] = decreased DLD-1 cellular survival, CellTiter-Glo luminescent readout, NPC compound collection, primary HTS (AID 1117346;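 active = compounds that lower survival of DLD-1 colon cancer cells in the luminescence readout, no cutoff given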); conditions: DLD-1 viability, CellTiter-Glo luminescence; at 20 µM (top of the series)
[8] = target: 6-phosphogluconate dehydrogenase, decarboxylating (Homo sapiens) (UniProt P52209); assay: 6PGD enzyme inhibitors, primary screen, biochemical, human, recombinant enzyme, NADPH absorbance (AID 1159550;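 active = at least 20% inhibition of 6-phosphogluconate dehydrogenase activity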); conditions: recombinant 6PGD, NADPH absorbance 341 nm; at 10 µM; stronger effect = higher value
Chain of 6-phosphogluconate dehydrogenase, decarboxylating (Homo sapiens) (P52209 whole entry, looked up): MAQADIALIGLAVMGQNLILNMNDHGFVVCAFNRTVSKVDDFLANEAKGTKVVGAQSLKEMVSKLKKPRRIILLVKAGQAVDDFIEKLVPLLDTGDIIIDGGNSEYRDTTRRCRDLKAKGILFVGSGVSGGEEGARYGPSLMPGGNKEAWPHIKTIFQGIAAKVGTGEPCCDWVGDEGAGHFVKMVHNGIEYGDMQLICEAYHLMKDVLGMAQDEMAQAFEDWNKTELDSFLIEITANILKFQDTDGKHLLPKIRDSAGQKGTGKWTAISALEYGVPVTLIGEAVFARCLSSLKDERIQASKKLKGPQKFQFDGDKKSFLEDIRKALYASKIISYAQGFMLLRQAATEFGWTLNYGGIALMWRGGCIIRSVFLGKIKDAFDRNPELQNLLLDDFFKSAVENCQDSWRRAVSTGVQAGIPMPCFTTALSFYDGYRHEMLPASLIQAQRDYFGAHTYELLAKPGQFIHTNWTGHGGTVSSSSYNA

[9] = differential killing of epithelial or mesenchymal cells, primary screen, imaging, PC-3E GFP, TEM4-18 mCherry, co-culture (AID 1345086;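 active = compounds killing one labelled cell type while sparing the other, by normalised counts and ratio limits, not self-fluorescent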;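 as to all read-outs here: cells exposed to compound for 72 h before imaging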;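 as to red/green cell ratio (normalised): normalised mesenchymal count divided by normalised epithelial count so high means epithelial killing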); conditions: imaging cell counts, at 1 µM; for red/green cell ratio (normalised): actives lie on both sides, counts scaled to control wells, 1 = unselective
[10] = growth inhibition of DIPG glioma cells, dose response, cell-based, SU-DIPG-XVII, MIPE5.0, CellTiter-Glo, qHTS (AID 1347060; cut-off not given, nearly all actives have AC50 up to about 26 µM;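 as to AC50: cells exposed to compound for 48 hours before viability readout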); conditions: SU-DIPG-XVII viability, CellTiter-Glo ATP luminescence
[11] = growth inhibition of DIPG glioma cells, dose response, cell-based, SU-DIPG-XIII, MIPE4.0, CellTiter-Glo, qHTS (AID 1347061; cut-off not given, nearly all actives have AC50 up to about 37 µM;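 also: cells exposed to compound for 48 hours before readout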); conditions: SU-DIPG-XIII viability, CellTiter-Glo ATP luminescence
[12] = growth inhibition of DIPG glioma cells, dose response, cell-based, JHH-DIPG-1, MIPE4.0, CellTiter-Glo, qHTS (AID 1347062; cut-off not given, nearly all actives have AC50 up to about 27 µM;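 as to AC50: cells exposed to compound for two days before readout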); conditions: JHH-DIPG-1 viability, CellTiter-Glo ATP luminescence
[13] = growth inhibition of DIPG glioma cells, dose response, cell-based, SU-DIPG-IV, MIPE4.0, CellTiter-Glo, qHTS (AID 1347063; cut-off not given, nearly all actives have AC50 up to about 30 µM;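 also: compound exposure lasted 48 hours before the viability readout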); conditions: SU-DIPG-IV viability, CellTiter-Glo ATP luminescence
[14] = growth inhibition of DIPG glioma cells, dose response, cell-based, SU-DIPG-XIII, MIPE5.0, CellTiter-Glo, qHTS (AID 1347064; cut-off not given, nearly all actives have AC50 up to about 23 µM;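 as to AC50: cells exposed to compound for 48 hours before the viability read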); conditions: SU-DIPG-XIII viability, CellTiter-Glo ATP luminescence
[15] = measured here: epithelial PC-3E GFP cell survival
[16] = measured here: mesenchymal TEM4-18 mCherry cell survival

COc1ccc(CCN(C)CCCC(C#N)(c2ccc(OC)c(OC)c2)C(C)C)cc1OC (configuration not stated)
1.52: normalised cell number [9, 16]
inactive: insulin secretion stimulation [1] 6.3% | viability decrease [2] -4.2% | tube area decrease [3] -13.1% | GLP1 secretion stimulation [4] -4% | inhibition of viability [5] 27.3% | viability decrease (inhibition) [6] 20.2% | viability decrease (inhibition) [7] -13.8% | inhibition [8] 10.8% | red/green cell ratio (normalised) [9] 1.29 | outcome [10] | outcome [11] | outcome [12] | outcome [13] | outcome [14]
1.17: normalised cell number [9, 15]

Cc1cc(C2CCCCC2)n(O)c(=O)c1
inactive: insulin secretion stimulation [1] 0.4% | GLP1 secretion stimulation [4] -3.2% | inhibition [8] 1.68% | red/green cell ratio (normalised) [9] 1.34
0.78: normalised cell number [9, 15]
active: viability decrease [2] 49.9% | tube area decrease [3] 109% | inhibition of viability [5] 75.1% | viability decrease (inhibition) [6] 108% | viability decrease (inhibition) [7] 90.8% | AC50 [10] 2.35 µM | AC50 [11] 16.6 µM | AC50 [13] 3.32 µM | AC50 [14] 4.17 µM
1.04: normalised cell number [9, 16]

CN(Cc1cc(Br)cc(Br)c1N)C1CCCCC1
1.33: normalised cell number [9, 16]
active: viability decrease [2] 87.5% | inhibition of viability [5] 80.7% | viability decrease (inhibition) [6] 125% | viability decrease (inhibition) [7] 97.2% | AC50 [10] 26.3 µM | AC50 [14] 20.9 µM
inactive: insulin secretion stimulation [1] 6.9% | tube area decrease [3] 7.5% | GLP1 secretion stimulation [4] -1.6% | inhibition [8] 16% | red/green cell ratio (normalised) [9] 1.35 | outcome [11] | outcome [12]
0.99: normalised cell number [9, 15]

OC[C@H]1O[C@@H](O[C@@H]2[C@@H](CO)O[C@](O)(CO)[C@H]2O)[C@H](O)[C@@H](O)[C@H]1O
1.03: normalised cell number [9, 15]
active: viability decrease (inhibition) [6] 86.9%
1.23: normalised cell number [9, 16]
inactive: insulin secretion stimulation [1] 0.5% | viability decrease [2] -11.1% | tube area decrease [3] -2.5% | GLP1 secretion stimulation [4] 0.8% | inhibition of viability [5] 10% | viability decrease (inhibition) [7] -4.2% | inhibition [8] 0.0837% | red/green cell ratio (normalised) [9] 1.2 | outcome [10] | outcome [11] | outcome [13] | outcome [14]

CNC[C@H](O)c1cccc(O)c1
1.11: normalised cell number [9, 16]
0.85: normalised cell number [9, 15]
inactive: insulin secretion stimulation [1] 0% | viability decrease [2] -4.6% | tube area decrease [3] -2.9% | GLP1 secretion stimulation [4] 1.4% | inhibition of viability [5] 3.8% | viability decrease (inhibition) [6] 12.3% | viability decrease (inhibition) [7] -9.9% | inhibition [8] 10.8% | red/green cell ratio (normalised) [9] 1.3 | outcome [10] | outcome [11] | outcome [12] | outcome [13] | outcome [14]

O=C(NC(Cc1cc(=O)[nH]c2ccccc12)C(=O)O)c1ccc(Cl)cc1 (configuration not stated)
0.99: normalised cell number [9, 16]
inactive: insulin secretion stimulation [1] 2.6% | viability decrease [2] -6.2% | tube area decrease [3] 19.9% | GLP1 secretion stimulation [4] -0.3% | inhibition of viability [5] 3.17% | viability decrease (inhibition) [6] 22.7% | viability decrease (inhibition) [7] -11.3% | inhibition [8] 4.66% | red/green cell ratio (normalised) [9] 1.12 | outcome [10] | outcome [12] | outcome [13] | outcome [14]
0.89: normalised cell number [9, 15]

C1CCC(C(CC2CCCCN2)C2CCCCC2)CC1 (configuration not stated)
active: viability decrease [2] 101% | inhibition of viability [5] 100% | viability decrease (inhibition) [6] 120% | viability decrease (inhibition) [7] 103% | AC50 [10] 7.42 µM | AC50 [12] 9.35 µM | AC50 [13] 20.9 µM | AC50 [14] 11.8 µM
inactive: insulin secretion stimulation [1] 7.6% | tube area decrease [3] 9.8% | GLP1 secretion stimulation [4] 4.9% | inhibition [8] 12.3% | red/green cell ratio (normalised) [9] 0.98
1.13: normalised cell number [9, 15]
1.11: normalised cell number [9, 16]

O=c1oc2c(O)c(O)cc3c(=O)oc4c(O)c(O)cc1c4c23
0.85: normalised cell number [9, 15]
0.84: normalised cell number [9, 16]
inactive: insulin secretion stimulation [1] -0.1% | viability decrease [2] 24.7% | GLP1 secretion stimulation [4] -2.3% | inhibition of viability [5] 19.7% | viability decrease (inhibition) [7] 30.7% | inhibition [8] -6.65% | red/green cell ratio (normalised) [9] 0.99 | outcome [10] | outcome [11] | outcome [12] | outcome [14]
active: tube area decrease [3] 58% | viability decrease (inhibition) [6] 75.1%

CCCOc1ccc2nc(NC(=O)OC)[nH]c2c1
inactive: insulin secretion stimulation [1] 1.2% | viability decrease [2] 27% | GLP1 secretion stimulation [4] -1.2% | viability decrease (inhibition) [6] 14.3% | viability decrease (inhibition) [7] 38.1% | inhibition [8] 2.75% | red/green cell ratio (normalised) [9] 1.06 | outcome [11]
0.21: normalised cell number [9, 16]
0.2: normalised cell number [9, 15]
active: tube area decrease [3] 107% | inhibition of viability [5] 57.5% | AC50 [10] 0.372 µM | AC50 [14] 0.661 µM

NC(=O)NO
inactive: insulin secretion stimulation [1] 0% | viability decrease [2] 48.8% | tube area decrease [3] 4.9% | GLP1 secretion stimulation [4] -2% | inhibition of viability [5] 23.9% | viability decrease (inhibition) [6] 8.5% | viability decrease (inhibition) [7] -7.1% | inhibition [8] -7.1% | red/green cell ratio (normalised) [9] 1.09 | outcome [10] | outcome [14]
1.1: normalised cell number [9, 16]
1.01: normalised cell number [9, 15]
active: AC50 [12] 0.526 µM | AC50 [13] 1.87 µM

O=C(Nc1ccc([N+](=O)[O-])cc1Cl)c1cc(Cl)ccc1O
0.36: normalised cell number [9, 15]
active: viability decrease [2] 99.7% | tube area decrease [3] 103% | inhibition of viability [5] 107% | viability decrease (inhibition) [6] 120% | viability decrease (inhibition) [7] 102% | AC50 [10] 1.05 µM | AC50 [11] 0.935 µM | AC50 [12] 1.66 µM | AC50 [13] 1.66 µM | AC50 [14] 1.18 µM
0.24: normalised cell number [9, 16]
inactive: insulin secretion stimulation [1] -1.7% | GLP1 secretion stimulation [4] 3.3% | inhibition [8] 9.61% | red/green cell ratio (normalised) [9] 0.66

NC(=O)c1ncn([C@@H]2O[C@H](CO)[C@@H](O)[C@H]2O)n1
0.89: normalised cell number [9, 16]
1.31: normalised cell number [9, 15]
inactive: insulin secretion stimulation [1] 0% | viability decrease [2] -32.4% | tube area decrease [3] 25.6% | GLP1 secretion stimulation [4] 0.7% | inhibition of viability [5] -15.3% | viability decrease (inhibition) [6] -29.6% | viability decrease (inhibition) [7] 11.6% | inhibition [8] 16.1% | red/green cell ratio (normalised) [9] 0.68 | outcome [10] | outcome [11] | outcome [12] | outcome [14]
